Sampled rows, rich in hits. Any-hit rate of the full collection: about 12%.
JMJD2A Tudor = inhibitors of human JMJD2A Tudor domain. hit rate 4.4% among 390,000. O75164. AlphaScreen JMJD2A-Tudor / H3K4me3 peptide binding. Potency, µM (highest dose often 114 µM), without a hit: at the top dose activity change, negative = inhibition, most hits filed as inhibitors. AID 504339; also: % is scaled to controls: 0 for no effect and ±100 for the full control effect; nearly all actives have a fitted effect of over 50% in size
BAZ2B block = BAZ2B (human) inhibition; Q9UIF8; AlphaScreen BAZ2B-H3K14Ac peptide displacement; Potency, µM (highest dose often 114 µM), inactives show at the highest dose activity change, negative = inhibition, most hits filed as inhibitors; hit rate 4.4% among 360,000; also: % is scaled to controls: 0 for no effect and ±100 for the full control effect; nearly all actives have a fitted effect of over 60% in size
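Multi-concentration screen (max 110 uM) measuring displacement of acetylated histone H3 peptide from BAZ2B by AlphaScreen, using 50 nM protein, 50 nM peptide and 10 ug/mL streptavidin donor plus Ni-chelate acceptor beads.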
Sfp PPTase inh = blocks B. subtilis Sfp PPTase activity. Q9F4F7. Biochemical Sfp PPTase activity, qHTS. Potency, µM, for inactives: largest response in the series, negative = inhibition, usual class: inhibitors. hit rate 3.5% among 310,000;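 also: the enzyme is Sfp with the accession as filed and its product quenches rhodamine fluorescence; 0% = enzyme reaction without inhibitor and -100% = no enzyme wells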
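Step 1, compound plus 15 nM Sfp-PPTase, 15 min, room temperature. Step 2, add rhodamine-CoA (5 uM) and BHQ-2-YbbR (12.5 uM). Step 3, read 525/598 nm fluorescence at 0 and 30 min.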
PLK1 PBD inh = inhibitors of human PLK1 polo-box domain binding; Plk1 PBD binding of FITC phosphopeptide, fluorescence polarization; Potency, µM, for the others: max response, negative = inhibition, actives largely listed as inhibitors; hit rate 2.8% among 360,000; AID 720504; also: series mostly up to about 57 µM; % is scaled to controls: 0 for no effect and ±100 for the full control effect; nearly all actives have a fitted effect of over 65% in size
HP1b binding inh = blocks HP1-beta chromodomain binding to methylated histone tails; AlphaScreen HP1-beta / biotin-H3K9me3 peptide binding; Potency, µM (titrated, usually from 114 µM), inactives show at the highest dose activity change, negative = inhibition, usual class: inhibitors; hit rate 0.56% among 390,000; also: nearly all actives have a fitted effect of over 70% in size
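AlphaScreen: HP1-beta (50 nM) preformed 30 min with biotin-H3(1-18)K9me3 peptide (50 nM) in PBS pH 7.4, 0.01% Tween-20. Compound added for 30 min at RT, then streptavidin donor/nickel chelate acceptor beads (10 ug/mL) for 30 min.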
G9a block = inhibitors of human histone lysine methyltransferase G9a. hit rate 8.8% among 350,000. Potency, µM (highest dose often 102 µM), for inactives: top-dose activity, negative = inhibition, most hits filed as inhibitors. G9a H3K9 monomethylation, AlphaScreen, 2 h. Q96KQ7; also: % is scaled to controls: 0 for no effect and ±100 for the full control effect; nearly all actives have a fitted effect of over 75% in size
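Quantitative HTS format: methyltransferase activity on a biotin-tagged H3K9 peptide is measured by AlphaScreen, using a rabbit anti-monomethyl-H3K9 antibody with streptavidin donor and anti-IgG acceptor beads. Final levels are 20 nM enzyme, 500 nM peptide, 20 uM SAM; 2 h RT.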
Active calls of the source: *; ? = inconclusive; nt = no result given; [ ] = dose if it differs, or a comment. Calls follow the shape of the dose curve; as a rule, active = well fitted curve in the direction sought with a large enough effect; inconclusive = small, poorly fitted or top-dose-only effect, or another doubt; inactive = no such curve, though single readings can be large; an effect the other way counts as inactive or inconclusive. Potency is read from the fitted curve at half-maximal effect.

SMILES	JMJD2A Tudor	BAZ2B block	Sfp PPTase inh	PLK1 PBD inh	HP1b binding inh	G9a block
COc1ccc(C2NN=C(c3ccc(C)cc3)S2)cc1 (stereo not given)	-12%	11%	9%	?	18%	32µM*
CC(=O)c1ccc(N2CCc3ccccc3C2)c([N+](=O)[O-])c1	?	?	28µM*	-4%	-18%	nt
CC(NC(=O)c1cc2ccccn2n1)c1ccccc1 (stereo not given)	-12%	4%	nt	nt	12%	9%[59 µM]
CCCn1c(=N)n(CC(=O)c2ccc([N+](=O)[O-])cc2)c2ccccc21	-23%	35µM*	?	-4%	17%	40µM*
CC(C)CCn1c(SCc2ccc(Cl)cc2)nc2c1c(=O)[nH]c(=O)n2C	-21%	-26%	45µM*	27µM*	-32%	14µM*
CCC(CC)C(=O)N1CCN(c2ccccc2)CC1	-17%	-17%	16%	-14%	35%	79µM*
CCN1CCc2c(sc(-n3cccc3)c2C(CCC(C)C)NC(=O)NCCC(=O)OC)C1 (stereo not given)	?	-17%	nt	nt	4%	?
C=CCn1c(O)c(C2=c3ccccc3=NC2=O)c2ccccc21	10µM*	6.3µM*	45µM*	17µM*	?	6.3µM*
N#Cc1c(Nc2ccc(F)cc2)sc(C(=O)c2ccccc2)c1N	-19%	-11%	-6%	-3%	22%	-24%
Cc1ccc(NS(=O)(=O)c2ccc(CCC(=O)NCc3cccnc3)cc2)cc1	-3%	-4%	12%	-8%	42%	40µM*
Cc1ccc(OCc2n[nH]c(=S)n2-c2ccc(Br)cc2)cc1	-35%	-33%	16%	-17%	2%	2%[0.501 µM]
Cc1c(C(=O)N2CCN(c3ccccc3)CC2)oc2c1C(=O)CC(C)(C)C2	-10%	-25%	20%	3%	19%	16%
CC(C)C[C@@H](CN1CCC[C@@H]1CN1C(=S)NC[C@@H]1Cc1ccccc1)N1C[C@H](Cc2ccc(O)cc2)N(CC2CCCCC2)C1=S	nt	nt	nt	1%	nt	nt
COc1cccc(CC(=O)OCC(=O)c2cc(OC)c(OC)c(OC)c2)c1	-15%	nt	nt	0%	36%	nt
O=C(OCc1ccccc1Cl)c1ccc(-c2nnn(Cc3ccccc3)n2)cc1	-2%	-2%	nt	nt	36%	-3%[59 µM]
Cc1cccc(C(=O)NCCc2nc3ccccc3n2Cc2ccc(Cl)cc2)c1	-18%	1%	nt	nt	28%	-7%[59 µM]
COC(=O)NC(/C(C(=O)OC)=C(\C)NCc1ccccc1)c1ccccc1 (stereo not given)	nt	nt	-8%	nt	nt	nt
CCCCn1c(CN2CCN(c3cccc(Cl)c3)CC2)nc2c1c(=O)n(C)c(=O)n2C	-35%	?	-24%	-6%	16%	-35%[59 µM]
O=C(NCCc1ccc(Cl)cc1)c1ccc(CS(=O)Cc2ccc(Cl)cc2)o1 (stereo not given)	-17%	-38%	7%	-1%	40%	-14%
CN1CCN(CCCN2c3ccccc3Sc3ccccc32)CC1	nt	nt	-10%	nt	nt	28µM*
COc1ccccc1N1CCN(C(=O)C(C)CS(=O)(=O)c2ccc3c(c2)NC(=O)CS3)CC1 (stereo not given)	21%	56µM*	10%	-2%	38%	?
C#CCOCCOCCOCCNc1nc(N2CCN(C(=O)[C@H](CCCCN)n3cc([C@@H](N)C(C)CC)nn3)CC2)nc(N2CCN(C(=O)[C@H](Cc3cc4ccccc4[nH]3)n3cc([C@@H](N)CC(C)C)nn3)CC2)n1 (stereo not given in full)	35µM*	32µM*	-13%	-19%	-11%	?
CC1(C(=O)NCc2ccccc2Br)CCN1C(=O)Cc1ccc(-c2ccccc2)cc1 (stereo not given)	nt	nt	nt	-4%	nt	nt
O=C(CNC1=NCCC1)c1ccc(Cl)cc1	-10%	3%	-14%	-7%	28%	28µM*
COc1ccc(C)cc1NC(=O)CN1CCN(C/C=C/c2ccccc2)CC1	?	5%	89µM*	-3%	2%	?
SMILES	JMJD2A Tudor	BAZ2B block	Sfp PPTase inh	PLK1 PBD inh	HP1b binding inh	G9a block
CCOc1ccccc1N1CCN(S(=O)(=O)c2ccc3c4c(cccc24)C(=O)N3)CC1	56µM*	50µM*	-1%	-9%	-16%	?
Cc1noc(C)c1COC(=O)c1ccc2c(c1)S(=O)(=O)c1ccccc1C2=O	-29%	?	1%	-6%	-7%	32µM*
C=CCN1c2ccccc2[C@]23C[C@@H](C(=O)OC)N(S(=O)(=O)c4ccc(C#N)cc4)C2=NC(C(=O)OC)=C(C(=O)OC)[C@H]13	nt	nt	-4%	nt	nt	nt
COCCCNCc1cc(C)n(-c2cc(S(=O)(=O)N3CCOCC3)ccc2N2CCCC2)c1C	79µM*	nt	nt	-14%	?	nt
O=C(CN1C(=O)NC(Cc2c[nH]c3ccccc23)C1=O)Nc1ccc(F)cc1F (stereo not given)	-12%	nt	nt	0%	2%	nt
Cc1cccc(N2C(=O)N(Cc3ccc(C(C)(C)C)cc3)c3ccccc3S2(=O)=O)c1	-13%	-7%	nt	nt	18%	12%[59 µM]
Cn1c(SCC(=O)c2ccccc2)nnc1C1CC1	9%[11.4 µM]	-3%	56µM*	?	-12%	40µM*
COc1ccc(C(CNC(=O)c2c(C)nn(Cc3ccc(C)cc3)c2Cl)N2CCOCC2)cc1 (stereo not given)	-11%	-4%	nt	-17%	16%	-5%[2.33 µM]
CC(C)CN(C(=O)C1COc2ccccc2O1)c1c(N)n(CC(C)C)c(=O)[nH]c1=O (stereo not given)	-10%	-4%	nt	3%	32%	27%[12.7 µM]
C=CCOn1c(=O)c(-c2cc3ccccc3o2)[n+]([O-])c2ccccc21	14%[11.4 µM]	-2%	5%	30µM*	-10%	?
COc1cc(CSc2nnnn2-c2ccc(C)cc2)cc(OC)c1OC	10%	10%	0%	-6%	32%	-2%[59 µM]
COc1cc(C2C(C(C)=O)=C(O)C(=O)N2CCN2CCOCC2)ccc1O (stereo not given)	-22%	-4%	-2%	-7%	19%	50µM*
Cc1ccc(NS(=O)(=O)c2c(C(=O)N3CCCC3)c(C)n(C)c2C)cc1	-9%	-6%	9%	-5%	39%	15%[59 µM]
COc1cc(/C=N/n2cc(-c3ccccc3)[nH]c2=S)cc(OC)c1O	1.3µM*	-19%	20µM*	1%	-25%	0.5µM*
CN1[C@@H]2CC[C@H]1CC(OC(c1ccccc1)c1ccccc1)C2 (stereo not given in full)	nt	nt	-16%	nt	nt	-38%[59 µM]
COc1ccc(CN2C(=O)c3cccnc3C2=O)cc1S(=O)(=O)NCc1ccc(C)o1	8%	?	1%	2%	29%	?
CCCC(=O)Nc1c2c(nn1-c1ccccc1)CSC2	-24%	-1%	19%	-2%	13%[57 µM]	18%[59 µM]
Cc1ccc2c(c1)NC(=O)C(CC(=O)NCCCN1CCCC1=O)O2 (stereo not given)	?	?	2%	30µM*	15%	?
O=c1c2ccccc2sn1-c1ccccc1F	nt	nt	nt	3µM*	nt	nt
COc1ccc2c(c1)c(C(=O)CN1CCc3ccccc3C1)c(C)n2C	?	-5%	4%	-11%	26%	45µM*
CCNc1oc(-c2ccc(OC)cc2)nc1S(=O)(=O)c1ccc(Br)cc1	-19%	-5%	3%	-3%	29%	56µM*
Cc1ccc(-c2nnn(CC(=O)N(Cc3ccco3)C(C(=O)NC(C)(C)C)c3ccc(C)o3)n2)o1 (stereo not given)	?	-27%	-1%	-14%	36%	-6%
CC/C(=C\C(=O)c1ccncc1)Nc1ccc(Br)cc1	?	50µM*	-14%	-2%	?	?
CC(C)Nc1nc(-c2ccncc2)nc(-c2ccccc2)c1C#N	-2%	5%	7%	4%	53%	10%
